M1 antag – antagonists of human M1 muscarinic receptor; P11229; CHO-K1 hM1, Fluo-8 calcium fluorescence, ACh EC80 antagonist; inhibition, % at 3 µM; 360,000 tested, 1.3% active; AID 588852;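 active = percent inhibition above its own plate's cutoff, namely the mean of that plate's compound wells plus 3 SD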;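 also: peak over basal fluorescence ratio during 140 s after agonist addition; 0% = ACh EC80 plus DMSO and 100% = DMSO alone without agonist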
Target sequence (P11229 whole entry, looked up): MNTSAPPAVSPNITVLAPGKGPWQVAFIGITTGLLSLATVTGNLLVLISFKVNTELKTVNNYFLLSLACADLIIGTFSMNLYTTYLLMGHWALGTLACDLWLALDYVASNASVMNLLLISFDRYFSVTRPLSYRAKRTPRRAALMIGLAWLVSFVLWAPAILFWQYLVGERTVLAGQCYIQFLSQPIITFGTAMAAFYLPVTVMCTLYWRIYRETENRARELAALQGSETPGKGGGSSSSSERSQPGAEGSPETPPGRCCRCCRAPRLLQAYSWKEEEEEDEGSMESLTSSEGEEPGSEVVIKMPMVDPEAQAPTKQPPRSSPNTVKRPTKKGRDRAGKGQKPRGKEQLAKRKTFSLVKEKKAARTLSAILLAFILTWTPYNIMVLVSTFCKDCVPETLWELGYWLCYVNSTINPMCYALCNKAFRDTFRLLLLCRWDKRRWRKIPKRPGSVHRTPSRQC
CHO-K1 Ca antag – counter-screen for M1 antagonists: effect in parental CHO-K1 cells | ATP-induced calcium, Fluo-8 fluorescence | inhibition, % at 3 µM | 360,000 tested, 0.6% active | AID 602250;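 active = inhibition above a per-plate cutoff, the plate's mean sample inhibition plus 3 SD, cut at about 24% in these data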;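 also: 0% = DMSO plus EC80 ATP and 100% = DMSO alone without ATP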
M1 PAM parental – nonselective activator or artifact in parental CHO-K1 calcium assay. 360,000 tested, 0.02% active. activation, % at 3 µM. ATP EC20, Fluo-8 calcium fluorescence; 0% at ATP EC20, 100% at ATP max;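 active = activation above the run cutoff, the mean activation of all test compounds plus 3 SD, cut at about 40% in these data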;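 also: peak over basal fluorescence ratio in a 140 s read after ATP addition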
CHRM1 PAM – potentiates human M1 receptor response to acetylcholine; P11229; CHO-K1 hM1, Fluo-8 calcium fluorescence, ACh EC20; 0% = ACh EC20, 100% = maximal ACh; activation, % at 3 µM; 360,000 tested, 0.088% active; AID 588819; in the data active = activation above about 19%, passing the limit was not always enough
CHO-K1 Ca ag – nonselective activator or artifact in parental CHO-K1 cells; Fluo-8 calcium fluorescence; scaled to maximal ATP response, vehicle zero; activation, % at 3 µM; 360,000 tested, 0.48% active; in the data active = activation above about 15%;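 also: untransfected CHO-K1 host cells lacking M1 receptor as counterscreen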
M1 ag – human M1 muscarinic receptor agonism; CHO-K1 hM1, Fluo-8 calcium fluorescence, agonist mode; 0% DMSO, 100% acetylcholine EC100; 360,000 tested, 0.33% active; P11229; activation, % at 3 µM;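 active = activation above the run's mean compound activation plus 3 SD, cut at about 16% in these data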;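 also: peak over basal fluorescence ratio within a 140 s kinetic read after compound addition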
Starred values were filed as active, the others as inactive; . = not tested or not shown. An excerpt weighted towards active compounds, which were near 2.4% of everything screened.

SMILES | M1 antag | CHO-K1 Ca antag | M1 PAM parental | CHRM1 PAM | CHO-K1 Ca ag | M1 ag
COC(=O)C(CC(=O)c1ccc(Cl)cc1)c1ccc(C)cc1 (stereo unspecified) | 5 | -2 | -4 | 33* | -1 | -5
COc1ccc(S(=O)(=O)N2CCN(C(=O)c3cccnc3)CC2)cc1OC | -13 | -10 | 9 | 4 | 1 | -4
Cc1cc(C)n(C(C)CNS(=O)(=O)c2ccccc2)n1 (stereo unspecified) | -6 | -22 | 20 | 9 | 1 | -1
CON(C)C(=O)CC1(CN(Cc2ccccc2)C(=O)OC(C)(C)C)CCCCC1 | 5 | -17 | 3 | -1 | -1 | -1
N#CC1=C(N)Oc2cc(O)c(Cl)cc2C1c1cccnc1 (stereo unspecified) | -11 | 14 | 0 | 10 | 8 | 7
CC(=O)NCCC(=O)N1CCCC(N(C)CCc2ccccc2)C1 (stereo unspecified) | 45* | 1 | 6 | -20 | 0 | -9
COc1ccc(C(=O)C2CCCN(C(=O)Cn3cncn3)C2)cc1OC (stereo unspecified) | -4 | -7 | -13 | 2 | 1 | -2
Cc1ccc(CNC(=S)Nc2ccc(C)c([N+](=O)[O-])c2)cc1 | 18 | 29* | -13 | -16 | 10 | 9
Cc1cccc(C)c1OCc1cc(C(=O)N(Cc2nccn2C)C(C)C)no1 | -3 | -13 | 5 | -1 | 3 | -3
O=C(COc1ccc(Cl)cc1)NCCNC(=O)c1ccccn1 | 7 | -12 | -2 | 4 | 1 | 0
COc1ccc(S(=O)(=O)NC2CC3CCC2C3)cc1 (stereo unspecified) | -21 | 9 | -10 | 20 | 0 | -1
CCCc1cc(=O)[nH]c2nnc(SCC(=O)Nc3cccc(NC(C)=O)c3)n12 | 2 | 11 | -23 | 16 | 0 | 20*
Cc1noc(C)c1CSCC(=O)N1CCN(c2ccc([N+](=O)[O-])cc2)CC1 | 58* | 11 | -6 | -21 | 8 | 1
CC1CC(C)CN(C(=O)C2CCN(S(=O)(=O)c3c(Cl)cccc3Cl)CC2)C1 (stereo unspecified) | -1 | -8 | 6 | 0 | 2 | -2
NC(=S)NNC(=O)C12CC3CC(CC(C3)C1)C2 | 23* | 8 | -6 | -6 | 19* | 29*
O=C1OCCN1C(=O)[C@H]1[C@H](c2ccc(Cl)cc2)C(c2ccc(F)cc2)=NN1c1ccccc1 | 15 | -15 | 16 | -10 | 1 | -3
CC1C(O)=C(c2ccccc2)P(=O)(Cc2ccccc2)C1C (stereo unspecified) | . | 8 | -6 | . | 0 | .
COc1ccc(CNC(=O)C2CCCN2CCc2ccccc2)cc1OC (stereo unspecified) | -9 | -20 | 11 | 11 | 17* | -11
CC(=O)NC(c1ccccc1)c1nc(-c2ccc(C)c(C)c2)cs1 (stereo unspecified) | 0 | 5 | 7 | 5 | 2 | -2
O=C1C=C(NC(=O)Nc2ccc(Cl)c(Cl)c2)CCC1 | 13 | 30* | -2 | -12 | 7 | 1
CCOC(=O)C1CCN(C(=O)C2CCN(c3ncnc4c3nc3n4CCCCC3)CC2)CC1 | -18 | -12 | 15 | 9 | 3 | -2
COc1ccc(Oc2nc(OC)cc(OC)n2)cc1 | 5 | 5 | 8 | -3 | 0 | -7
CCOc1ccc(N2CC(C(=O)Nc3nnc(CC)s3)CC2=O)cc1 (stereo unspecified) | 1 | -4 | 17 | 28* | -1 | -4
CC(O)(c1ccc(F)c(F)c1)c1nc(-c2ccncc2)cs1 (stereo unspecified) | 4 | 13 | -13 | -5 | 5 | -3
O=C(C[n+]1cc(-c2ccc(Cl)cc2)n2c1CCC2)Nc1nc(-c2ccc(F)cc2)cs1 | -1 | 4 | 12 | 4 | 18* | -5
CCOc1ccc(-c2c(C(=O)N/N=C/c3ccc(OC(C)C)cc3)nnn2-c2nonc2N)cc1 | 5 | -2 | 29 | 10 | 6 | 21*
O=C(Nc1ccccc1N1CCN(C(=O)c2ccccc2)CC1)c1cc(Br)ccc1Cl | 14 | 26* | -8 | 0 | 0 | -1
CC1(C(=O)Nc2ccc(F)cc2F)CCN1C(=O)CCC1CCCC1 (stereo unspecified) | -16 | -10 | 11 | 4 | 0 | -6

Source: PubChem BioAssay (The Scripps Research Institute Molecular Screening Center)
